High-throughput results: PubChem, National Center for Advancing Translational Sciences (NCATS)
Hits are enriched below; roughly 14% of the tested compounds scored in any of these assays.
4-MU autofl – compound fluoresces in the 4-MU spectral region | compound autofluorescence, 340/450 nm, 4-MU equivalents; stronger effect = higher value | max dye-equivalent concentration, M | 59,000 tested, 11% active | AID 589; in the data active means max dye-equivalent concentration above about 10 nM; inconclusive means mostly about 1.1 nM to 9.6 nM
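Compounds in 100 mM Tris, pH 8.0, incubated 15 min at room temperature, then fluorescence read at 340 nm excitation/450 nm emission. Signal converted to 4-MU dye-equivalent concentration using an on-plate six-point 4-MU standard curve.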
CRE-bla Fsk – modulators of forskolin-stimulated CRE signaling in CHO cells. CHO CRE-bla reporter (cAMP response element driving beta-lactamase), forskolin EC10, beta-lactamase ratio. AID 662. Potency, µM (top dose mostly 38.2 µM), for inactives: at the highest dose activity change, negative = inhibition, usual class: activators. 71,000 tested, 2.5% active; active means well fitted activation curve with a large enough effect in the signal ratio, with a control signal flat, not every such curve was filed as active; inconclusive means small, poorly fitted or top-dose-only effect, or effect the other way, or a change in a side signal; the % refers to the signal ratio; further: potency means the concentration at half of the fitted maximal effect; % of control where 0% means no effect
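Modulation of forskolin signalling: compounds in titration series added with EC10 NKH 477 to CHO cells carrying a CRE-driven beta-lactamase reporter, 3 h, 37C. CCF4 FRET ratio (460/530 nm, ex 405 nm) gives %activity and AC50.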
HSD17B inh – blocks hydroxysteroid 17-beta dehydrogenase activity | Potency, µM (top dose mostly 57.1 µM), for inactives: top-dose activity change, negative = inhibition, hits mostly inhibitors | recombinant HSD17B10, NADH fluorescence kinetic | AID 893 | 75,000 tested, 7.6% active;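 further: the protocol describes HADH2 (HSD17B10) and not the HSD17B4 of the title; potency means the concentration at half of the fitted maximal effect; on the % scale 0 is the no-effect control and ±100 the full control effect; nearly all actives have a fitted effect of over 70% in size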
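Activity followed as NADH fluorescence increase (ex 360, em 450 nm) every 30 seconds for 4 min, using final 90 uM beta-hydroxybutyryl CoA and 1 mM NAD+. Recombinant His-tagged enzyme, 20 nM, pH 9.0 Tris buffer, 15 min compound preincubation.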
HADH2 inhib – HADH2 (human) dehydrogenase inhibition; Q99714; recombinant HADH2, NADH fluorescence, beta-hydroxybutyryl-CoA; Potency, µM (titrated, usually from 57.1 µM), inactives show top-dose activity change, negative = inhibition, actives largely listed as inhibitors; 73,000 tested, 3.4% active; further: potency means the concentration at half of the fitted maximal effect; on the % scale 0 is the no-effect control and ±100 the full control effect; nearly all actives have a fitted effect of over 60% in size
Target sequence (Q99714 whole entry, looked up, one chain of several): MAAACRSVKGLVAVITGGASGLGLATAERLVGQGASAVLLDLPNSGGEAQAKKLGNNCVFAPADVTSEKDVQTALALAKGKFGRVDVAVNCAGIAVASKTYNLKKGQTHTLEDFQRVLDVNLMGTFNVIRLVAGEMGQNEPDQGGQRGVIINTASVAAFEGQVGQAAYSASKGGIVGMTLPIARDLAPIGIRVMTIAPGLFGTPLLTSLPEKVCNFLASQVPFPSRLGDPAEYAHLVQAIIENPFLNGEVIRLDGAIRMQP
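Read-out: 360 nm excitation, 450 nm emission, kinetic over 4 min. Conditions: His-tagged human HADH2 20 nM, pH 9.0 Tris with Tween-20, 1 mM NAD+, 90 uM beta-hydroxybutyryl-CoA.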
A350 autofl – A350 region autofluorescence; Compound autofluorescence, 340/450 nm, Alexa 350 dye-equivalents; stronger effect = higher value; max dye-equivalent concentration, M; 59,000 tested, 11% active; in the data active means max dye-equivalent concentration above about 10 nM; inconclusive means mostly about 1.1 nM to 9.6 nM
AID923 – qHTS Assay for Allosteric/Competitive Inhibitors of Caspase-1: Spectroscopic Profiling in AFC Spectral Region. compound fluorescence, AFC spectral region (405/520 nm). Potency, µM (doses to about 57.5 µM), inactives show top-dose fluorescence increase, usual class: activators. 75,000 tested, 1.1% active; further: potency means the concentration at half of the fitted maximal effect; 0% is about no effect
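Baseline compound fluorescence (AFC region, 405 nm ex/520 nm em) taken from the intercept of kinetic reads with 50 nM caspase-1 and 5 uM Ac-WEHD-AFC; normalized to an on-plate AFC standard curve; compounds titrated up to 57 uM.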
* marks the source's active call; other numbers are inactive results; i = inactive; ? = inconclusive; nt = no result shown; [ ] = another dose, or the depositor's remark. Unless noted, the call rests on the fitted dose curve; in most records, active means well fitted curve in the direction sought with a large enough effect; inconclusive means small, poorly fitted or top-dose-only effect, or another doubt; inactive means no such curve, though single readings can be large; an effect the other way counts as inactive or inconclusive.

SMILES	4-MU autofl	CRE-bla Fsk	HSD17B inh	HADH2 inhib	A350 autofl	AID923
CCCn1c2c(c(O)c(C(=O)Nc3ccc(OCC)cc3)c1=O)CCCC2	7.9e-08M*	4%	-6%	85%	6.8e-08M*	2%
Cc1cc(C)n2cc(CSc3nnnn3-c3ccccc3C)nc2n1	?	?	?	-5%	?	0%
CN(N=O)C(=O)N[C@H]1C(O)OC(CO)[C@@H](O)[C@H]1O (some centres not stated)	nt	?	-25%	2%	nt	0%
COc1cc2ccccc2cc1C(=O)Nc1cccnc1	1.1e-08M*	?	-6%	1%	1.4e-08M*	0%
Clc1ccc(OCCCn2cncn2)cc1Cl	1.4e-06M*	?	-1%	4%	1.4e-06M*	-1%
NS(=O)(=O)c1cc2c(cc1C(F)(F)F)N[C@H](Cc1ccccc1)NS2(=O)=O	i	-4%[17.1 µM]	2%[25.6 µM]	32%[25.6 µM]	i	-1%[25.7 µM]
COc1ccc(OC)c(NC(=O)CSc2nnc(-c3ccco3)n2-c2ccc(C(=O)O)cc2)c1	?	nt	nt	nt	1.5e-08M*	nt
C/C(=N/Nc1ccc2ccccc2n1)c1ccccc1O	i	-9%[7.6 µM]	-1%[11.4 µM]	-3%[11.4 µM]	i	-1%[11.5 µM]
COc1ccccc1CNc1ncncc1-c1cccc(C#N)c1	i	?	-7%	1%	i	0%
COC(=O)CSc1nc2sc3c(c2c(=O)n1C1CCCCC1)CCN(C)C3	1.2e-07M*	nt	nt	nt	1.4e-07M*	nt
CCOC(=O)CCN1C(=O)[C@H]2[C@H]3[C@H](O)[C@H](O)C/C(=N/NC(=O)OCc4ccc(OC)cc4)[C@H]3CC[C@@H]2C1=O	nt	nt	-1%[11.4 µM]	4%[11.4 µM]	nt	1%[11.5 µM]
CCOC(=O)c1c(C)[nH]sc1=S	3.6e-08M*	nt	nt	nt	4e-08M*	nt
O=C(Nc1c(C(=O)Nc2cccc(F)c2)oc2ccccc12)c1ccc2c(c1)OCO2	4.8e-07M*	?	274%	432%	5.2e-07M*	12%
COc1cc(C(c2sc3nc(C)nn3c2O)N2CCc3ccccc3C2)cc(OC)c1OC (configuration not stated)	nt	?	25µM*	?	nt	-2%
CCOC(=O)CSc1nnc(CNC(=O)c2ccc(OC)cc2)n1Cc1ccccc1	i	1%	7%	-1%	i	1%
O=C(CN1CCCCC1)Nc1ccc(F)c(Cl)c1	4e-08M*	-5%	-7%	9%	5.5e-08M*	-1%
CCSc1nc2ccccc2n1Cc1nc(N)nc(N(C)C)n1	i	?	-1%	4%	i	-1%
O=C(O)c1cc(C(=O)O)nc(C(=O)O)c1	i	6%[7.6 µM]	4%[11.4 µM]	2%[11.4 µM]	i	-2%[11.5 µM]
Cc1ccc(NC(=O)c2oc3ccccc3c2NC(=O)c2ccc3c(c2)OCO3)cc1	9.1e-08M*	9%	i	-24%	8.6e-08M*	2%
Cc1cc(C)cc(N(CC(=O)N2CCn3c2nc2ccccc23)S(=O)(=O)c2c(C)noc2C)c1	nt	-2%	10%	3%	nt	2%
CN(Cc1ccco1)c1cc(-c2ccccc2Cl)ncn1	i	?	-26%	13%	i	1%
NC(N)=NC[C@H](N)C(=O)O	i	7%[7.6 µM]	4%[11.4 µM]	4%[11.4 µM]	i	0%[11.5 µM]
CCCN1CCN(C(c2cc3cc(OCC)ccc3[nH]c2=O)c2nnnn2C2CCCCC2)CC1 (configuration not stated)	4.2e-07M*	-15%	25µM*	-20%	5.1e-07M*	4%
COc1ccc2[nH]cc(CCNc3ccnc(-c4ccc(C(=O)N(C)C)cc4)n3)c2c1	i	2.5µM*	8%	4%	i	2%
O=c1c2ccccc2nc2n1CCN2	nt	3%	25µM*	?	nt	0%
SMILES	4-MU autofl	CRE-bla Fsk	HSD17B inh	HADH2 inhib	A350 autofl	AID923
O=S(=O)(c1cccs1)N1CCN(c2ccccn2)CC1	i	15%	-19%	-5%	i	-2%
CN(C)Cc1ccccc1-c1nc(N(C)C)c2ccccc2n1	i	4µM*	6%	-1%	i	3%
CCCCc1nc(NCC2CCCO2)c(C#N)c2c1COC(C)(C)C2 (configuration not stated)	6.8e-08M*	nt	nt	nt	7.7e-08M*	nt
COC(=O)c1cc(Br)c(=O)n(-c2cc(C)on2)c1	i	nt	nt	nt	i	nt
c1cncc(-c2cncnc2-n2ccnc2)c1	i	-6%	-12%	-24%	i	0%
COC(=O)CCCC(=O)OC	nt	-1%	6%	6%	nt	0%
CCOC(=O)CSC(CC)C(=O)Nc1nnc(C(C)C)s1 (configuration not stated)	nt	10µM*	-29%	8%	nt	0%
COc1ccccc1Oc1cc(C#N)c(C#N)cc1-n1nnc2ccccc21	i	-2%	?	9%	i	-1%
O=C(O)CCc1ccc(-c2ccccc2)n1CC1CCCO1 (configuration not stated)	1.6e-06M*	-1%	32µM*	-30%	2e-06M*	18%
COC(=O)NC(c1cccc(C)c1)[C@@]1(C(=O)OC)CCCC1=O (some centres not stated)	nt	nt	5%[11.4 µM]	0%[11.4 µM]	nt	-3%[11.5 µM]
Cc1ccc2[nH]c(=O)c(CN(CC3CCCO3)C(=O)c3ccco3)cc2c1 (configuration not stated)	?	-3%	-2%	3%	?	-2%
O=c1c2ccccc2nc(SCc2cn3ccsc3n2)n1-c1ccccc1	i	1.3µM*	3%	4%	i	-2%
COc1ccc(-c2noc(-c3cc(C)cc(C)c3)n2)cc1OC	nt	?	4%	6%	nt	2%
CC(=O)[C@@H]1[C@H]2[C@@H](C(=O)[C@H]3OC[C@H]2O3)[C@@H]2C=Cc3ccccc3N12	?	-9%	nt	?	?	nt
COc1ccccc1NC(=O)CSc1nnc(-c2ccco2)n1Cc1ccco1	i	-3%	-6%	-6%	i	-1%
CCn1c(O)c(C2=NCCCC2)c2ccccc21	nt	14%	-1%	2%	nt	0%
Clc1ccc2nc(N3CCN(c4ccccc4)CC3)sc2c1	i	-3%	17%	15%	i	0%
Cc1noc(C)c1-c1nccc(NCCN2CCOCC2)n1	i	4%	5%	-2%	i	1%
COc1ccccc1-c1cc(Nc2ccn[nH]2)ncn1	1.5e-08M*	?	2%	16%	1.7e-08M*	4%
